The values below come from PubChem BioAssay (Tox21).

Assay [1] is described as follows: A CellTox Green Cytotoxicity Assay to monitor cytotoxicity in HEK293 cells - 8 hour (AID 1224884). Also: nearly all actives have a fitted effect of over 35% in size. Also: potency is read from the fitted curve at half-maximal effect. A digest of the protocol: (§1)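 Homogeneous no-lysis format: HEK293 cell suspension mixed with CellTox Green reagent, seeded, incubated 5 h at 37 C/5% CO2, then dosed by pintool with compound in DMSO.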
Assay [2] in a line: qHTS RealTime-Glo MT Cell Viability Assay in HepG2 cells - 16 hour (AID 1224885). Also: nearly all actives have a fitted effect of over 50% in size. Also: potency is read from the fitted curve at half-maximal effect. A digest of the protocol:
(§2)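 Tox21 10K library screened in qHTS format on HepG2 cells carrying RealTime-Glo reagents. Compounds were added after a 5 h preincubation, and the luminescent signal from continuous culture was measured repeatedly during 40 h treatment.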

The nature of assay [3]: qHTS RealTime-Glo MT Cell Viability Assay in HEK293 cells - 24 hour (AID 1224886). Also: nearly all actives have a fitted effect of over 50% in size. Also: potency is read from the fitted curve at half-maximal effect. The method in brief:
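Luminescence generated by NanoLuc from substrate produced by living HEK293 cells served as the viability signal. Each value reflects the reading at its stated time point during continuous 40 h compound exposure at 37 C.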

The nature of assay [4]: A CellTox Green Cytotoxicity Assay to monitor cytotoxicity in HEK293 cells - 16 hour (AID 1224888). Also: nearly all actives have a fitted effect of over 35% in size. Also: potency is read from the fitted curve at half-maximal effect. A digest of the protocol:
as §1

Assay [5] can be described thus: qHTS RealTime-Glo MT Cell Viability Assay in HepG2 cells - 0 hour (AID 1224889). Also: nearly all actives have a fitted effect of over 50% in size. A digest of the protocol:
as §2

The nature of assay [6]: A CellTox Green Cytotoxicity Assay to monitor cytotoxicity in HepG2 cells - 8 hour (AID 1224890). Also: nearly all actives have a fitted effect of over 45% in size. Also: potency is read from the fitted curve at half-maximal effect. A digest of the protocol:
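Fluorescent DNA-binding dye, 600 HepG2 cells/well, 5 h preincubation then compound in DMSO; same plates read at 0–40 h, 37 C.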

Assay [7] is described as follows: qHTS assay to identify small molecule antagonists of the estrogen receptor alpha (ER-alpha) signaling pathway using the BG1 cell line in the presence of 0.1 nM 17-beta-estradiol - cell viability counter screen (AID 1259241). Also: nearly all actives have a fitted effect of over 40% in size. A digest of the protocol:
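Viability in VM7Luc4E2 cells after 22 hr compound exposure under 0.1 nM 17beta-estradiol stimulation, by CellTiter-Fluor.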

A short description of assay [8]: qHTS assay to identify small molecule antagonists of the androgen receptor (AR) signaling pathway using the MDA cell line in the presence of 0.5 nM R1881 - cell viability counter screen (AID 1259242). Also: nearly all actives have a fitted effect of over 45% in size. Also: potency is read from the fitted curve at half-maximal effect. A digest of the protocol: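 Human breast carcinoma MDA-kb2 cells, cultured without CO2, receive compounds alongside 0.5 nM (final) R1881 agonist. After 16 hr at 37C, viability is taken as live-cell protease signal.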

In assay [9] the target is Estrogen receptor (Homo sapiens) (UniProt P03372). The experiment in a line: qHTS assay to identify small molecule antagonists of the estrogen receptor alpha (ER-alpha) signaling pathway using the BG1 cell line in the presence of 0.1 nM 17-beta-estradiol (AID 1259244). Also: nearly all actives have a fitted effect of over 50% in size. Also: potency is read from the fitted curve at half-maximal effect. A digest of the protocol: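 Seeding of stripped-serum-adapted VM7Luc4E2 cells, 24 h attachment, compound transfer, then 0.1 nM final 17beta-estradiol; after 22 h incubation, ONE-Glo reagent and luminescence reading.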

Assay [10] in a line: qHTS assay to identify small molecule HDAC inhibitors (AID 1259364). Also: potency is read from the fitted curve at half-maximal effect.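 Also: wild-type HCT-116 cells with endogenous class I/II HDAC activity; nearly all actives have a fitted effect of over 45% in size.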 A digest of the protocol:
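After a 2 hr compound incubation (37C, 5% CO2), HCT-116 cells seeded at 1,500/well the day before received HDAC-Glo reagent; signal read as luminescence after 30 min at room temperature.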

Assay [11] is described as follows: qHTS assay to identify small molecule HDAC inhibitors - cell viability counter screen (AID 1259365). The method in brief:
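Cytotoxicity was gauged in wild-type HCT-116 cells after a brief 2hr treatment with DMSO-dissolved compounds at 37C and 5% CO2, using CellTiter-Glo luminescence developed for 30min at room temperature.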

A short description of assay [12]: qHTS assay to identify small molecule agonists of the sonic hedgehog signaling (Shh) pathway - cell viability counter screen (AID 1259366). Also: nearly all actives have a fitted effect of over 50% in size. Also: potency is read from the fitted curve at half-maximal effect. A digest of the protocol:
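Stable Gli1-Luc NIH/3T3 clone, 2,000 cells/well. Compound exposure 24hr at 37C. Read-out: CellTiter-Fluor fluorescence.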

Assay [13] is described as follows: qHTS assay to identify small molecule antagonists of the sonic hedgehog signaling (Shh) pathway - cell viability counter screen (AID 1259367). Also: nearly all actives have a fitted effect of over 55% in size. Also: potency is read from the fitted curve at half-maximal effect. The method in brief:
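Cytotoxicity was assessed in parallel with Shh reporter activity by measuring live-cell protease fluorescence (CellTiter-Fluor) in NIH/3T3 cells stably carrying Gli1-Luc, treated with compound under conditioned medium stimulation for 23 hr plus 1 hr reagent incubation.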

A short description of assay [14]: qHTS assay to identify small molecule agonists of the sonic hedgehog signaling (Shh) pathway (AID 1259368; calls by dose curve;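 also: NIH/3T3-derived 3T3Gli1-Luc cells carrying a stable Gli1-driven firefly luciferase reporter; series mostly up to about 92 µM; nearly all actives have a fitted effect of over 15% in size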). A digest of the protocol:
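Stable NIH/3T3 Gli1-Luc reporter clone; 24 hr cpd exposure after a 4 hr settling period; luminescence endpoint.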

The nature of assay [15]: qHTS assay to identify small molecule antagonists of the sonic hedgehog signaling (Shh) pathway (AID 1259369; calls by dose curve; also: nearly all actives have a fitted effect of over 45% in size; also: potency is read from the fitted curve at half-maximal effect). The method in brief:
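Gli1 transcriptional reporter (firefly Luc) in NIH/3T3 background, conditioned-medium activated. 24hr exposure, luminescence endpoint.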

Assay [16] concerns the target Estrogen receptor beta (Homo sapiens) (UniProt Q92731). The experiment in a line: qHTS assay to identify small molecule agonists of the estrogen receptor beta (ER-beta) signaling pathway (AID 1259377; active = well fitted activation curve with a large enough effect in the signal ratio in the repeat runs, not every such curve was filed as active; the % refers to the signal ratio). The method in brief: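 Measured by fluorescence intensity from a B/G FRET beta-lactamase substrate (2 h, room temperature) in ER-beta-UAS-bla HEK293T cells treated with DMSO-dissolved compounds for 16 hr at 37C and 5% CO2.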

The target is the same in assay [17]. The experiment in a line: qHTS assay to identify small molecule antagonists of the estrogen receptor beta (ER-beta) signaling pathway (AID 1259378; active = well fitted inhibition curve with a large enough effect in the signal ratio in the repeat runs, not every such curve was filed as active; the % refers to the signal ratio). A digest of the protocol: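 ER-beta-UAS-bla HEK293T (GripTite) cells in 2% charcoal-stripped FBS medium were preincubated 6 hr at 37C, dosed with compound, then stimulated with 1 nM E2 (final) for 16 hr; beta-lactamase reporter read by B/G FRET fluorescence after 2 hr substrate loading.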

Assay [18] concerns the target Androgen receptor (Homo sapiens) (UniProt P10275). The experiment in a line: qHTS assay to identify small molecule antagonists of the androgen receptor (AR) signaling pathway using the MDA cell line in the presence of 0.5 nM R1881 (AID 1259243). Also: nearly all actives have a fitted effect of over 50% in size. Also: potency is read from the fitted curve at half-maximal effect. The method in brief:
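Cells: MDA-kb2 (MMTV-luc). Stimulus: 0.5 nM R1881. Time: 16 hr, 37C, no CO2. Detection: ONE-Glo luminescence after 30 min at RT.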

Assay [19] in a line: qHTS RealTime-Glo MT Cell Viability Assay in HEK293 cells - 8 hour (AID 1224887). Also: nearly all actives have a fitted effect of over 50% in size. Also: potency is read from the fitted curve at half-maximal effect. The method in brief: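 Measured as luminescence from the same continuously cultured HEK293 wells at successive time points (0, 8, 16, 24, 32, 40 h) after compound addition. Reagent present from seeding; dosing at 5 h; incubation 37 C.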

Values without a mark were called inactive. Results filed as inconclusive are left out. Activity calls are given as the source filed them. Unless noted, calls follow the shape of the dose curve; as a rule, active = well fitted curve in the direction sought with a large enough effect in the repeat runs; inconclusive = weak or mixed curves; inactive = no such curve, though single readings can be large; an effect the other way counts as inactive or inconclusive.

Sequence of Estrogen receptor beta (Homo sapiens) (Q92731 whole entry, looked up): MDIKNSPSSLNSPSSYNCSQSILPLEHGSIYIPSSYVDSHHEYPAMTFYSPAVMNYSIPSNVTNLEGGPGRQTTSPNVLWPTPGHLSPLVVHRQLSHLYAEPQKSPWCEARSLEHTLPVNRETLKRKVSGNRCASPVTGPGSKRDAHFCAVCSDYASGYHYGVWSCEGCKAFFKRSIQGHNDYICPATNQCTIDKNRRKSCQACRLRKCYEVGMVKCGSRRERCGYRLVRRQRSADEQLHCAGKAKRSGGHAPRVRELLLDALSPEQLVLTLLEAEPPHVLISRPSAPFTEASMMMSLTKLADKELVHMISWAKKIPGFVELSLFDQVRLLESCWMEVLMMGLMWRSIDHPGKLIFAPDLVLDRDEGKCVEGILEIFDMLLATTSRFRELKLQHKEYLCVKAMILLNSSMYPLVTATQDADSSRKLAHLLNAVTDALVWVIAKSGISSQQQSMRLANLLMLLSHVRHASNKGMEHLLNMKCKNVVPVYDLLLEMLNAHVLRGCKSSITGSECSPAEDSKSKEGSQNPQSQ
Sequence of Androgen receptor (Homo sapiens) (P10275 whole entry, looked up): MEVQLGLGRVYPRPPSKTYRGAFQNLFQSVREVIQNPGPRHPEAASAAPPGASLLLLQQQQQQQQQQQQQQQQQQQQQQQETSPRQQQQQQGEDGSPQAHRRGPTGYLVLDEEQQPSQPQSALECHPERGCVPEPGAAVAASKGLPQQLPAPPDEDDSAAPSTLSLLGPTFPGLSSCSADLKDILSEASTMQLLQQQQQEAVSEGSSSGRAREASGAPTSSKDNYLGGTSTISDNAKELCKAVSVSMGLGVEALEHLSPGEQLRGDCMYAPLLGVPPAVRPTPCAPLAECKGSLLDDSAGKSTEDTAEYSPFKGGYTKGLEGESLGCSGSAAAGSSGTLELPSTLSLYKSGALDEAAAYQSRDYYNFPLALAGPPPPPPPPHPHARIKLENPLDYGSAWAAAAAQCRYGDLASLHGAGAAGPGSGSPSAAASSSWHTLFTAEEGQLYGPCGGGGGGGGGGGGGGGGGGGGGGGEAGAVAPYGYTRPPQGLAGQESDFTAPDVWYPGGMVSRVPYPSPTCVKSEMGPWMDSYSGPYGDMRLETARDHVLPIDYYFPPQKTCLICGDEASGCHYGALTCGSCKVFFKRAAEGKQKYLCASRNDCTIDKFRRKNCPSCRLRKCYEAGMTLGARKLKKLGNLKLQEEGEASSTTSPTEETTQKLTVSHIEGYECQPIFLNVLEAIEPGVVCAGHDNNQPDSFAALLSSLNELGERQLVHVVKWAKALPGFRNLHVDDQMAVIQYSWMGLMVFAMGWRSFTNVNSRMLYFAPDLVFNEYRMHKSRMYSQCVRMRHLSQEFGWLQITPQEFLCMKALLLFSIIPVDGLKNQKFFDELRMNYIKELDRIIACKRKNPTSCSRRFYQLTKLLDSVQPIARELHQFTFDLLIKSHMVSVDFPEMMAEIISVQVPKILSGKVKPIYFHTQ
Sequence of Estrogen receptor (Homo sapiens) (P03372 whole entry, looked up): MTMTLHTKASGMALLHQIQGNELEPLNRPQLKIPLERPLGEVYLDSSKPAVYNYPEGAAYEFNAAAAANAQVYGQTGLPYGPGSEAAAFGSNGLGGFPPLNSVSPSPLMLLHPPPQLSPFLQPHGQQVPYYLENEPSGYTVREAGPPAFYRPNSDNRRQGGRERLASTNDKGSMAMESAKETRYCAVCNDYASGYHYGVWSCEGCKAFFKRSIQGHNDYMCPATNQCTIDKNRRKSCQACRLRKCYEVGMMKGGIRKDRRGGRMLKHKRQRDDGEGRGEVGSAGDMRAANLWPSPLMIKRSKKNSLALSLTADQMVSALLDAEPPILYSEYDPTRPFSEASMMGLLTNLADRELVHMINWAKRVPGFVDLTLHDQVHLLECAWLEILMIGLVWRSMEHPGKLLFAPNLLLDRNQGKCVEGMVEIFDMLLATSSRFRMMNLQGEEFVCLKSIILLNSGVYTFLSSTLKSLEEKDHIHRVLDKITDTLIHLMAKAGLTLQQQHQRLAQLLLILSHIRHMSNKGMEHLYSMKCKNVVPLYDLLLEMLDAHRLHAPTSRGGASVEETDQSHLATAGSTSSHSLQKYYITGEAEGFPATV

`Cc1ccc2n[nH]nc2c1`: the Potency entry in assay [1], in assay [2], in assay [3], in [4], in assay [5] and in assay [6] was “inactive” in each case. The Potency entry in assay [7], in assay [8], in assay [9], in assay [10], in assay [11] and in [12] was “inactive” throughout. The Potency result in assay [13], in assay [14], in assay [15] and in assay [17] was “inactive” in each case. For the same molecule, in assay [16], the result was inactive.
As for `CC/C(=C(/c1ccc(O)cc1)c1ccc(OCCN(C)C)cc1)c1ccccc1`, the Potency was 28.8 µM (active) in assay [1]; 28.8 µM (active) in [2]; 10.2 µM (active) in assay [3]; 28.8 µM (active) in [4]; 32.3 µM (active) in assay [6]; 40.3 µM (active) in assay [8]. Also, the Potency is 32 µM (active) in [18], 18 µM (active) in assay [12], 18 µM (active) in assay [13] and 14.3 µM (active) in assay [15]. The Potency result in assay [5], in assay [7], in assay [10] and in assay [14] was “inactive” each time.
Turning to `Oc1ccc(C2(c3ccc(O)c(C4CCCCC4)c3)CCCCC2)cc1C1CCCCC1`, the Potency result in assay [1], in assay [4], in assay [5], in assay [10], in [11] and in [14] was “inactive” throughout. Moreover, the Potency in assay [2] is 38.9 µM (active); in assay [3], 38.9 µM (active); in assay [19] it was 43.6 µM (active); in [8], 43.3 µM (active); in assay [9], 43.3 µM (active); in assay [12] it was 19.3 µM (active). In addition, the figures for the Potency in assay [13] and in assay [15] were 21.7 µM (active) and 12.2 µM (active), respectively.
On to `Cc1cccc2c1ccc1ccccc12`, for which the Potency entry in assay [1], in [2], in assay [3], in assay [4], in assay [5] and in [6] was “inactive” in each case. In addition, the Potency entry in [7], in assay [8], in assay [9], in assay [10], in assay [12] and in assay [13] was “inactive” in each case. The Potency result in assay [14], in assay [15] and in assay [17] was “inactive” throughout. Also, the Potency in assay [18] was 15.4 µM (active).
For `Nc1cc([N+](=O)[O-])ccc1Cl`, the Potency result in [1], in assay [2], in assay [3], in assay [4], in assay [5] and in assay [6] was “inactive” each time. Besides, the Potency result in [7], in [8], in assay [10], in assay [11], in [12] and in assay [13] was “inactive” each time. Also, the Potency entry in assay [14], in assay [15] and in assay [17] was “inactive” throughout. For the same molecule, in assay [16], the result was inactive.
Turning to `CCN(CC)c1ccc(N=Nc2ccccc2)cc1`, the Potency entry in assay [1], in assay [2], in assay [4], in [5], in assay [6] and in assay [18] was “inactive” throughout. Moreover, the Potency result in assay [9], in assay [11] and in assay [17] was “inactive” each time. The Potency in [3] is 49 µM (active); in assay [19], 43.6 µM (active); in assay [10], 27.3 µM (active); in [12], 30.6 µM (active); in assay [13] it was 34.4 µM (active). In addition, the call in assay [16] was inactive.
On to `CCN(CCC#N)c1ccc(N=Nc2ccc([N+](=O)[O-])cc2)cc1`, for which the Potency result in assay [1], in assay [2], in [19], in assay [4], in [5] and in assay [6] was “inactive” throughout. The Potency entry in assay [7], in [8], in assay [18], in assay [13], in assay [14] and in assay [15] was “inactive” throughout. Moreover, the Potency result in assay [17] is “inactive”. Besides, the Potency in [10] is 15.4 µM (active). The outcome in assay [16] was inactive.
`CCSCC`: the Potency result in assay [1], in assay [2], in assay [3], in assay [19], in assay [4] and in [5] was “inactive” throughout. The Potency result in [6], in [8], in [10], in assay [11] and in assay [14] was “inactive” throughout. Also, the values for the Potency in [13] and in assay [15] were 57.6 µM (active) and 18.2 µM (active), respectively. Also, the outcome in assay [16] was inactive.
